# Source: PubChem BioAssay (NCI)
# This is part of a sample that, as a whole, favours compounds with a hit. Of some 83,000 tested, about 20% had one in any assay.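 48-hour exposure, single concentration, 96-well plates; percent growth endpoint where 0 means no net growth. Active: below 10.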 Unmarked numbers belong to inactive results. Activity calls are given as the source filed them.
# Columns and labels:
# Assay in all cases: NCI-60 one-dose screen, 48 h (100 = growth as untreated, 0 = no growth, -100 = all killed)
# Details in all cases: 10 µM unless noted
# HCT-15 colon = tested on: HCT-15 colon
# HT29 colon = tested on: HT29 colon
# SNB-19 CNS = tested on: SNB-19 CNS
# PC-3 prostate = tested on: PC-3 prostate
# SK-MEL-5 melanoma = tested on: SK-MEL-5 melanoma
# UACC-62 melanoma = tested on: UACC-62 melanoma
# LOX IMVI melanoma = tested on: LOX IMVI melanoma
# SK-MEL-28 melanoma = tested on: SK-MEL-28 melanoma
# SK-MEL-2 melanoma = tested on: SK-MEL-2 melanoma
# EKVX NSCLC = tested on: EKVX NSCLC
# SN12C renal = tested on: SN12C renal
# UO-31 renal = tested on: UO-31 renal
# TK-10 renal = tested on: TK-10 renal
# ACHN renal = tested on: ACHN renal
# CAKI-1 renal = tested on: CAKI-1 renal
# A498 renal = tested on: A498 renal
# CCRF-CEM leukemia = tested on: CCRF-CEM leukemia
# MOLT-4 leukemia = tested on: MOLT-4 leukemia
# U251 CNS = tested on: U251 CNS
Compound,growth (HCT-15 colon),growth (HT29 colon),growth (SNB-19 CNS),growth (PC-3 prostate),growth (SK-MEL-5 melanoma),growth (UACC-62 melanoma),growth (LOX IMVI melanoma),growth (SK-MEL-28 melanoma),growth (SK-MEL-2 melanoma),growth (EKVX NSCLC),growth (SN12C renal),growth (UO-31 renal),growth (TK-10 renal),growth (ACHN renal),growth (CAKI-1 renal),growth (A498 renal),growth (CCRF-CEM leukemia),growth (MOLT-4 leukemia),growth (U251 CNS)
O=c1ccn(C2CC(O)C(O)C(CO)O2)c(=O)[nH]1 (stereo not given),117%,113%,110%,89.5%,137%,105%,109%,109%,145%,110%,92.5%,85%,121%,116%,97%,118%,7.45% (active),102%,
N[C@H]1CN(C(=O)c2cc3cc(Br)c(F)c(F)c3[nH]2)C[C@@H]1O,102%,103%,96.6%,93.6%,,93.6%,89.6%,106%,,92.8%,,67.2%,107%,102%,79.4%,,97.2%,98.1%,95.9%
COc1ccc(/C=C2\Oc3cc(OCCCN4CCCC4)ccc3C2=O)c(OC)c1,17.8%,10.2%,74.4%,66.8%,,99.3%,-27.7% (active),105%,103%,96.1%,91.8%,74.9%,103%,91.4%,91.9%,,11.9%,32.7%,54.4%
COc1ccc(/C=C2\N=C(c3ccccc3)N(C(=O)c3ccccc3O)NC2=O)cc1,104%,104%,96.6%,,101%,82.8%,95.6%,109%,,88.3%,86.6%,95.9%,97.7%,103%,97.9%,73.6%,,48.3%,94.2%
CN1C(=O)N(C)C2C1NN=c1s/c(=C\c3cccnc3)c(=O)n12 (stereo not given),42.2%,49.1%,81.4%,65.9%,,68.6%,80.1%,81.5%,97.3%,89.6%,93.5%,66.5%,109%,92.3%,57.6%,,79.8%,88.7%,90.2%
COc1cccc(/C=C2\Oc3cc(OCCCN4CCCC4)ccc3C2=O)c1OC,76.2%,48.6%,102%,91.9%,,98.9%,89.2%,105%,105%,93%,95.2%,79.3%,104%,102%,93.1%,,85.1%,91.5%,93.2%
COc1cc(-c2nc(N=Nc3c(O)[nH]c4ccc(Br)cc34)[nH]c(=O)c2C#N)cc(OC)c1OC,98.6%,106%,100%,98.8%,,96.1%,98.2%,111%,102%,100%,97.4%,90%,111%,101%,,,94.5%,96.2%,99.7%
C=C1C(=O)O[C@H]2[C@H]1CC/C(Cn1cc(CNC(=O)c3cc4ccccc4[nH]3)nn1)=C\CC[C@@]1(C)O[C@@H]21,79.8%,11.4%,81.5%,70.2%,64.4%,49.8%,-23.6% (active),54.4%,59.6%,86.9%,59.2%,73.4%,53%,55.8%,80.8%,106%,-18.8% (active),4.74% (active),
COc1ccc(C(=O)N2NC(=O)/C(=C/c3ccc(Br)cc3)N=C2c2ccccc2)cc1,94.8%,93.2%,87.4%,,93.8%,68.3%,87.9%,94.5%,,95.7%,74.1%,92.8%,107%,87.8%,,83.5%,,17.3%,72.9%
COc1cccc(/C=C2\Oc3cc(OCCCN4CCCC4)ccc3C2=O)c1,19.3%,17.8%,87.9%,69%,,96.7%,20.6%,100%,107%,85.3%,85.2%,58.2%,93.3%,93%,85.5%,,1.85% (active),59.5%,75.6%
NC(N)=N/N=C/c1ccc(-c2ccc(-c3cc(Cl)cc(Cl)c3)s2)cc1,-74.5% (active),-74.9% (active),40%,-38.5% (active),86.9%,,,,103%,96.1%,-53.8% (active),72.2%,-68.8% (active),-2.94% (active),50%,73%,,17.4%,-84.1% (active)
CCOC(=O)c1ccc2c(c1)nc(-c1ccc(OCc3ccccc3)c(OC)c1)n2-c1cc(C(C)(C)C)[nH]n1,59.4%,71.7%,105%,55.5%,65.3%,,,107%,92.9%,,85.8%,67.5%,90.5%,72.1%,76.5%,72.3%,,43.4%,91.9%
Cc1c(C(N)=O)sc2c1c(=O)n(Cc1ccccc1)c1nnc(Nc3ccccc3)n21,96.1%,94.3%,101%,96.9%,105%,92.5%,93.5%,109%,103%,94.1%,,67.9%,113%,96.4%,82%,110%,,,
CCOC(=O)C1C(=O)C=C(c2ccc(OC)cc2)CC1c1sc(N(C)Cc2ccccc2)nc1Cl (stereo not given),93.3%,88.1%,74.1%,62.9%,81%,46.1%,92.1%,93.7%,74.3%,82.4%,79.8%,54.2%,93.7%,73.8%,76.7%,93.6%,86.5%,61.5%,
COc1ccc(/C=C2\Oc3cc(OCCCN4CCCC4)ccc3C2=O)cc1,26.3%,17%,92.4%,85.5%,,100%,13.3%,103%,100%,89.6%,90.4%,73.9%,95.2%,92.6%,91.6%,,52.3%,72.2%,82.7%
COc1cc(-c2nc(-c3nc4ccc(Cl)cc4[nH]3)cc3c2[nH]c2ccccc23)cc(OC)c1OC,72.8%,75%,79.9%,53.2%,,33.6%,67.8%,99.8%,62%,,,41.7%,93.6%,66.4%,83.7%,78%,46.5%,34.4%,80.1%
Fc1ccc(Nc2nc(NCCNc3ccnc4cc(Cl)ccc34)nc(N3CCOCC3)n2)cc1,10.5%,-45.5% (active),86.7%,38.2%,43.2%,47.7%,15.5%,-98.5% (active),50.7%,,63.8%,45.2%,86.2%,55.4%,76.9%,8.73% (active),49.1%,25.2%,
N[C@@H]1CCN(C(=O)c2cc3cc(Cl)c(F)c(F)c3[nH]2)C1,96.8%,88%,90.2%,90.5%,,104%,84%,,99.4%,86.9%,90.6%,63.4%,101%,90.9%,68%,,102%,94.7%,86.2%
